Rows were chosen to be rich in hits. Some 3.5% of all compounds tested hit in one or more screens of this group.
GPR151 ag: activates the human receptor GPR151; Q8TDV0; PathHunter beta-arrestin GPR151 cells, luminescence; activation, % at 11.2 µM; 650,000 tested, 1% active; AID 1508602; in the data active = activation above about 4.9%;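 note: 0% = median of compound wells and 100% = cells with positive control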
TEAD-YAP block: TEAD-YAP interaction inhibition | HEK-TIYL cells, TEAD-Gal4/YAP UAS-luciferase luminescence | inhibition, % at 9.12 µM | 640,000 tested, 1.4% active | AID 1259422; in the data active = inhibition above about 32%;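 note: 0% = median of test compound wells and 100% = reference inhibitor wells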
FBW7 activator: human FBW7 E3 ligase activation, primary screen; Q969H0; AlphaScreen FBW7–phospho-cyclin E peptide binding, activator screen; normalized activity (activation), % at 26.1 µM; 650,000 tested, 0.13% active; in the data active = normalized activity above about 1.9%;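 note: purified mutant Fbw7 with reduced substrate affinity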
Target sequence (Q969H0 whole entry, looked up): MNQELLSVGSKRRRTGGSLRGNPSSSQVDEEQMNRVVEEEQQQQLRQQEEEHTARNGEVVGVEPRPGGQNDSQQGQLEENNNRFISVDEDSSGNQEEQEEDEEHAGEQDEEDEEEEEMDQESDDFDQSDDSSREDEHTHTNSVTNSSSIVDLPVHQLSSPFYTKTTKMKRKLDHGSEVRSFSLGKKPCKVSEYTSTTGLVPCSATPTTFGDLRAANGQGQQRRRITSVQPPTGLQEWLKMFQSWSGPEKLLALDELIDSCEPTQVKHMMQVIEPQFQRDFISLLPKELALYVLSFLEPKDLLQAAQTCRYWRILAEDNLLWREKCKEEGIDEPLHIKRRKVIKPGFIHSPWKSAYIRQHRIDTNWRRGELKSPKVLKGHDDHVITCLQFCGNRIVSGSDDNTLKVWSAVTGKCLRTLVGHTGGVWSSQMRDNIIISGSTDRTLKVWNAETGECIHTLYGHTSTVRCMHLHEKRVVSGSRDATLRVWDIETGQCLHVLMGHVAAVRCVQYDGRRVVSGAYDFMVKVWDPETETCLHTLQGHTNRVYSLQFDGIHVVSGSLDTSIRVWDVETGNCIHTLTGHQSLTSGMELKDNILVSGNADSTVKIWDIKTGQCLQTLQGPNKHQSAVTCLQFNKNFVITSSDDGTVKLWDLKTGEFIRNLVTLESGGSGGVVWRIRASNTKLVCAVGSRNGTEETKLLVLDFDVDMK
MITF inh: inhibitors of human MITF | O75030 | AlphaScreen MITF homodimerization, bead proximity signal | inhibition, % at 2.6 µM | 650,000 tested, 0.91% active | AID 1259374; in the data active = inhibition above about 50%;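 note: 0% = vehicle wells with protein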
GPR151 conf act: confirmation of human GPR151 activators. shares compounds with GPR151 ag. GPR151 PathHunter beta-arrestin cells, luminescence, 90 min; % of EA-reagent control over plate median. activation, % at 11.2 µM. 6,700 tested, under 10 active;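 active = mean percent activation across replicates above the confirmation screen cutoff of 4.91%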
GPR119 ag: activates human GPR119 in a GPR151 counter-screen | shares compounds with GPR151 ag | GPR119 PathHunter beta-arrestin cells, luminescence, 90 min; 0 = compound-well median, 100 = enzyme-acceptor control | activation, % at 11.2 µM | 6,700 tested, 0.3% active | AID 1508611;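 active = mean percent activation in the counterscreen above 29.09%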;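 note: counterscreen on off-target GPR119 to flag nonselective hits from the GPR151 activator screen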
* = called active by the depositor; · = no result shown; ! = not active in a repeat.

SMILES	GPR151 ag	TEAD-YAP block	FBW7 activator	MITF inh	GPR151 conf act	GPR119 ag
O=C(CCCN1CCC2(CC1)C(=O)N(Cc1cccc(F)c1)CN2c1ccccc1)c1ccc(F)cc1	6.7*	·	-0.1	15.9	0.2	1.1
O=[N+]([O-])c1cc(CN2CCN(c3ccccc3F)CC2)ccc1O	-0.4	3.3	0.2	3.9	·	·
O=C(Cc1ccsc1)N1CCCC(N2CCOCC2)C1 (configuration not stated)	5.8*	-2.2	0.1	10.7	0.4	4.0
CC(C)c1ccc(C2NCCc3[nH]cnc32)cc1 (configuration not stated)	-0.5	8.3	0.8	40.1	·	·
NC1=Nc2ccccc2Sc2ccccc21	5.3*	-26.9	-0.1	-0.8	-0.1	9.0
C=CCN1C[C@H](C)N([C@H](c2ccc(C(=O)N(CC)CC)cc2)c2cccc(OC)c2)C[C@H]1C	5.2*	·	0.0	2.0	-0.3	-3.6
O=C(CN1CCN(c2ccccc2F)CC1)Nc1ccc(Br)cc1C(=O)c1ccccc1Cl	0.1	2.2	0.1	16.7	·	·
O=c1c2ccccc2nc(/C=C/c2ccco2)n1-c1ccc(O)cc1	5.1*	10.6	-0.2	13.4	2.5	9.7
COc1ccc(OC)c(N2Cc3ccccc3C2=N)c1	5.9*	-11.4	0.0	-13.6	0.1	3.4
CCOC(=O)C1=C(N)Oc2cc(O)ccc2C12C(=O)N1c3c(cccc32)C(C)CC1(C)C (configuration not stated)	0.0	8.0	0.0	6.4	·	·
CCCCOC(=O)c1ccccc1C(=O)OCCCC	5.9*!	0.1	0.1	-15.4	1.4	2.3
CC12C=CC(=O)C=C1CCC1C2CCC2(C)C(=O)CCC12 (configuration not stated)	5.1*	-16.2	-0.2	6.7	-0.3	-5.5
COc1ccc(Cc2nccc3cc(OC)c(OC)cc23)cc1OC	5.8*!	3.8	0.1	6.2	1.6	12.7
COc1ccc(OCCOc2ccc(C=C3C(=O)NC(=O)NC3=O)cc2)cc1	2.4	-12.8	-0.1	7.0	·	·
COc1ccc2[nH]c3c(c2c1)CCN=C3C	5.6*	·	-0.3	-8.2	-0.2	6.1
N#CC1=C(N)Oc2c(c(=O)oc3ccccc23)C1c1ccc2c(c1)OCO2 (configuration not stated)	-0.5	3.4	0.2	-6.2	·	·
CC(=O)C(C)Oc1cc(C)cc2oc(=O)c3c(c12)CCCC3 (configuration not stated)	22.2*	14.9	0.1	5.0	-0.5	0.2
CCC(COC(=O)NC)NC(=O)Oc1cccc(C)c1 (configuration not stated)	-1.3	4.8	-0.1	3.0	·	·
C=C(C)[C@H]1CN[C@H](C(=O)O)[C@H]1CC(=O)O	7.6*!	-2.6	0.3	-3.3	-0.4	-0.9
CCC(C)N1CCN(Cc2ccc([N+](=O)[O-])cc2)CC1 (configuration not stated)	-1.5	-7.8	0.3	40.9	·	·
CCCCOC(=O)c1c(N)n(CCN2CCOCC2)c2nc3ccccc3nc12	-0.3	16.8	0.1	-5.6	·	·
CCOc1ccccc1NC(=O)N1CCC2(CC1)OCCO2	12.7*	7.7	0.0	10.7	-0.5	-2.1
COc1cccc(CCNCc2cc(OC)c(OC)cc2[N+](=O)[O-])c1	8.4*	5.6	0.0	25.4	-0.3	-5.9
O=C(c1cccc2ccccc12)C12CN3CN(CN(C3)C1)C2	-1.0	-1.2	1.1	20.3	·	·
CN1CCN(c2ccc(/C=C(\C#N)C(N)=O)cc2[N+](=O)[O-])CC1	17.1*	0.2	0.2	16.4	1.3	4.7
SMILES	GPR151 ag	TEAD-YAP block	FBW7 activator	MITF inh	GPR151 conf act	GPR119 ag
Nc1ncnc2c1ccn2[C@@H]1O[C@H](CO)[C@@H](O)[C@H]1O	7.1*	100.3*	0.0	10.3	5.9*	3.6
CCOC(=O)C1=C(C)OC(N)=C(C#N)C12C(=O)N1c3c(cc(CC)cc32)C(C)CC1(C)C (configuration not stated)	9.0*	4.0	0.0	10.8	-0.5	-7.6
COc1ccc(CN2CCN(c3ccc(F)cc3)CC2)cc1O	-0.5	-1.7	0.1	49.3	·	·
COc1cc(N2CCOCC2)ccc1/C=C1\C(=O)NC(=O)N(Cc2cccs2)C1=O	-0.7	9.2	-0.4	1.8	·	·
CN1CCN(C(=O)C(O)(c2ccccc2)c2ccccc2)CC1	10.9*	-5.2	0.1	-4.3	0.0	1.1
CCC1(C(=O)c2ccc(C(C)(C)C)cc2)C2c3cc(Br)ccc3OC(=O)C21C(=O)OC (configuration not stated)	0.0	-3.5	0.0	7.0	·	·
O=C(C1CN(CCc2c[nH]c3ccccc23)CCN1)N1CCOCC1 (configuration not stated)	5.1*	-2.5	-0.1	7.3	-0.8	-14.6
Cc1c(Cl)cccc1NC(=O)C1C(C)(C)C1(C)C	0.1	5.8	0.0	4.8	·	·
C#CC(C)(C)NC1(c2nnnn2-c2c(C)cccc2C)CCCCC1	0.1	-1.3	-0.1	-2.3	·	·
CCCCCCOc1ccc(CN2CCN(CCO)CC2)cc1	5.9*	-43.9	0.1	5.6	0.5	8.8
O=c1c2ccccc2nc(/C=C/c2ccc3c(c2)OCO3)n1-c1ccccc1O	8.9*	-6.1	0.0	11.2	0.5	-5.4
O=C(c1cc(-c2ccccc2)on1)N1CCC2(CC1)OCCO2	-5.1	-52.1	0.1	4.2	·	·
c1ccc2c(c1)c1c3n2CNCC3CCC1 (configuration not stated)	1.7	3.1	-0.2	10.1	·	·
COC(=O)COc1ccc(C=C2C(=O)NC(=O)NC2=O)cc1	5.2*	-6.4	-0.5	-10.1	-0.4	1.0
CC1(C)C(c2ccccc2)=[N+]([O-])C(c2cccnc2)N1O (configuration not stated)	6.2*	5.8	0.6	0.4	-0.4	-6.9
N=C1c2ccccc2CN1/C=C(\Cl)c1ccccc1	-2.5	-42.5	-0.2	2.5	·	·
COc1ccc(F)cc1C(=O)C1CCCN(CCO)C1 (configuration not stated)	8.3*	-3.6	0.0	-4.7	-0.1	-12.1
NP(=O)(Oc1ccc(Cl)cc1)Oc1ccc(Cl)cc1	6.3*	6.5	0.2	15.8	2.2	9.7
COc1cc(C=O)ccc1OP(=S)(c1ccncc1)C(C)(C)C (configuration not stated)	1.1	4.2	-0.1	-1.5	·	·
O=[N+]([O-])c1ccc(N2CCCC2)c2ccccc12	0.6	3.1	-0.2	14.4	·	·
C=C(C)[C@@H]1CCC(C)=C[C@H]1c1c(C)cc(O)cc1O	0.1	·	·	-9.5	·	·
CCOC(=O)CCCn1c(C(=O)OCC)c(C=O)c2ccccc21	6.3*	0.0	0.0	-10.7	0.2	12.7
CC1=NC2(CCNCC2)N=C1c1ccc(Cl)cc1	1.6	-0.3	0.0	5.9	·	·
CC[C@@H]1C(=O)OC[C@@H]1Cc1cncn1C	9.6*!	1.8	-0.1	-6.5	0.4	-6.2
COc1ccc(-c2noc(CC(=O)N3CCN(Cc4ccccc4)CC3)n2)cc1	-1.5	12.0	-0.1	-2.6	·	·
CC(C(=O)N1CCC2(CC1)OCCO2)C1Sc2ccccc2NC1=O (configuration not stated)	9.2*	-5.7	0.0	-8.0	0.5	-7.7
O=[N+]([O-])/C=C/Nc1cccc([N+](=O)[O-])c1	-0.9	12.9	0.5	14.9	·	·
CCn1c(O)c(C=NCCc2c[nH]c3ccccc23)c(=O)[nH]c1=O	5.4*	4.0	-0.1	3.8	0.4	-4.8

Assay outcomes as filed in PubChem.
